The whole screen tested about 330,000 compounds, of which about 670 (0.2%) were called active.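 Rule for the calls: active = activity change below a set negative limit, meaning inhibition stronger than a set level (cut at about -70% in these data); inconclusive = activity change between two set negative limits; inactive = the rest.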 Shown is part of a subset that was picked to be rich in actives.
% is set by controls: 0 for no effect and ±100 for the full control effect.

For the assay, the target named is Thyrotropin receptor (Homo sapiens) (UniProt P16473). Briefly: Antagonists of the Thyroid Stimulating Hormone Receptor: HTS campaign. The note with it: TSHR-expressing cells, TSH-stimulated cAMP HTRF, 2 h; at 11.5 µM; active compounds read low. The text has this: The thyroid-stimulating hormone receptor (TSHR) is a member of the 7 trans-membrane-spanning receptor (7TMR) family of cell surface receptors. TSHR-mediated hyperthyroidism is important in thyroid pathology. The development of small molecule antagonists of TSHR may lead to therapeutic approaches for TSHR-mediated hyperthyroidism caused by constitutively activating mutations or stimulating auto-antibodies associated with Graves' disease. Graves' disease is the leading cause of hyperthyroidism and is caused by autoantibodies that stimulate TSHR (TsAbs) causing thyroid growth and unregulated overproduction of thyroid hormones and existing treatments have liabilities (agranulocytosis). In addition, TSHRs are known to be expressed in multiple extrathyroidal tissues including bone, brain, kidney, testis, fat and cells of the immune system but the role of the TSHR in these tissues is not clear. Therefore, TSHR antagonists/inverse agonists could be used as probes of extrathyroidal TSHR function. Finally, TSHR inverse agonists, which are a subclass of antagonists that inhibit agonist-independent (or basal or constitutive) TSHR signaling, could be used to inhibit TSH-independent signaling in patients with recurrent or metastatic thyroid cancer who are receiving thyroid hormone to suppress TSH. In collaboration between scientist from the NCGC and the NIDDK, a miniaturized HTRF high-throughput screen was developed. It's a cell based assay, where an anti cAMP antibody contains a fluorescent cryptate tag (excitation 337 nm; emission 620 nm) and the acceptor is cAMP-d2 (excitation 620 nm; emission 665 nm). When antibody and cAMP-d2 interact and are excited by a 337 nm light, a FRET occurs resulting in emission at 665 nm. The assay is competition between cAMP-d2 and cAMP (from the cell lysate). The homogeneous protocol allows for one step dispense after stimulation that is automation friendly. NIH Chemical Genomics Center [NCGC] NIH Molecular Libraries Probe Centers Network [MLPCN] MLPCN Grant: MH090855-01 Assay Submitter (PI): Marvin Gerhengorn
Chain of Thyrotropin receptor (Homo sapiens) (P16473 whole entry, looked up): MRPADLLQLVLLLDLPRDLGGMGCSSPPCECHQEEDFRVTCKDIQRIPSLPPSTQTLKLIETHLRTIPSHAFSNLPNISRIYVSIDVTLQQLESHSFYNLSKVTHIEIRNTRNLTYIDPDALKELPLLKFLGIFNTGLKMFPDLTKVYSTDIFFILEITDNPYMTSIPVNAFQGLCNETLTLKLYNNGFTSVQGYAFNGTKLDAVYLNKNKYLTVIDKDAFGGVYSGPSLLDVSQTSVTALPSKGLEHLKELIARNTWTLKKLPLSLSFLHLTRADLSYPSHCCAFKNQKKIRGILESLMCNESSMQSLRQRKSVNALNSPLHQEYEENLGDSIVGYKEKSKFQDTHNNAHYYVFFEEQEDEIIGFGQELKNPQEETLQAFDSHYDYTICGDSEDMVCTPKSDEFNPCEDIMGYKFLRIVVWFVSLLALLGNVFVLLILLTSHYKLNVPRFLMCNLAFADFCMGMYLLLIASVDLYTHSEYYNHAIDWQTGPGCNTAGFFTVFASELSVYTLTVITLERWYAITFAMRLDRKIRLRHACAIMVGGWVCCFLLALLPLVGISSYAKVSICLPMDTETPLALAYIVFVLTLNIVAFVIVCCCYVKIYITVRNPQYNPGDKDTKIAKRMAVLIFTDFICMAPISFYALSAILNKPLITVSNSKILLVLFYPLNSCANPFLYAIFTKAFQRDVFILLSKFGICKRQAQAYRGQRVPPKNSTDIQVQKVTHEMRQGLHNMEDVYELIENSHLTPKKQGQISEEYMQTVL
1. 3ul of 200 TSHR freshly harvested cells/well are dispensed into a 1536 TC-treated white solid bottom plate. 2. Through pintool addition, 23nl of compounds and control in 100% DMSO are added to the plate. 3. Then 1ul of EC80 TSH (4nM final) is added to the plate. 4. Assay is incubated at 37 deg C for 2 hours. 5. 2ul of cAMP antibody diluted 1:20 in lysis buffer is added. 6. Immediately following, 2ul of d2 diluted 1:20 in HBSS is added seperately. 7. The assay is incubated for 30 minutes at ambient room temperature. 8. The result is obtained by using a ViewLux read-out with HTRF settings.
In general terms: TR-FRET usually uses a lanthanide donor and a delayed reading to cut background.
As for `O=C(CNC(=O)c1cc(=O)[nH]c2ccccc12)Nc1ccc(F)c(F)c1`, the activity change, negative = inhibition is 1.67% (inactive).

With `C1CC1Cc1noc(CN2CCN(CC3CC3)CC2)n1`, the activity change, negative = inhibition is 3.76% (inactive). `COc1cccc(CNS(=O)(=O)c2ccc3c(c2)CC(C)N3C(C)=O)c1` (centres undefined): the activity change, negative = inhibition is -6.62% (inactive). For `CC(=O)/C(C)=N/O` the value was 17.4% (inactive). In the case of `Cc1nc2ccccc2c(=O)n1NC(=O)c1ccc(Cl)c([N+](=O)[O-])c1`, the activity change, negative = inhibition is -24.1% (inactive). With `Cc1c(NC(=O)Nc2ccccc2Cl)sc(=S)n1C`, the activity change, negative = inhibition was 46.2% (inactive).

Turning to `CSc1ccc(CNC(=O)c2ccc(NC(=O)C3=CSCCO3)cc2)cc1`, the activity change, negative = inhibition was 17.8% (inactive). In the case of `CC(=O)N=c1ncn(CC(COC(C)=O)OC(C)=O)c2nc[nH]c12` (centres undefined), the activity change, negative = inhibition was -10.8% (inactive). For `Cc1cc(C#N)c(SCC(N)=O)nc1-c1ccc(F)cc1` the value was -75.8% (active).

`O=C(COc1ccc(Cl)cc1)Nc1ccc2c(c1)OCO2`: the activity change, negative = inhibition is -1.65% (inactive).

Consider `CCCCC(C(=O)NC(C)(C)C)N(Cc1ccccc1)C(=O)c1snc(C(N)=O)c1N` (centres undefined), for which the activity change, negative = inhibition is -2.07% (inactive). For `COc1ccc(NC(=O)CSc2nnc(Cc3ccccc3)c(=O)n2N)cc1` the value was 7.33% (inactive); for `CN(C)c1ccc(CNC(=O)CN2C(=O)COc3ccc(S(=O)(=O)N4CCCC4)cc32)cc1`, -5.17% (inactive).

As to `CCNC(=O)N1CCN(S(=O)(=O)c2ccc3c(c2)OCCCO3)CC1`, the activity change, negative = inhibition is 13% (inactive). Take `CCN1C(=S)N[C@@H](c2cccc(C(F)(F)F)c2)C(C(=O)OC)=C1C`: the activity change, negative = inhibition is 0.624% (inactive). Consider `COc1ccc(CCNCc2c(-c3ccccc3)n(C)c3ccccc23)cc1`, for which the activity change, negative = inhibition is 5.27% (inactive). Turning to `CCOC(=O)C1(CC2CCCCO2)CCN(Cc2nc(-c3cccs3)oc2C)CC1` (centres undefined), the activity change, negative = inhibition was -7.01% (inactive).

As for `CCCCn1c(N)c(N(CCOC)C(=O)COc2c(C)cccc2C)c(=O)[nH]c1=O`, the activity change, negative = inhibition was -0.316% (inactive). With `COc1ccc(N(CC(=O)NCc2ccc(F)cc2)C(=O)CCC(=O)Nc2nccs2)cc1`, the activity change, negative = inhibition was -77.8% (active).

With `Cc1cnc(NC(=O)c2ccccn2)s1`, the activity change, negative = inhibition is 6.51% (inactive). As for `O=C(CSc1ncn[nH]1)Nc1nc(-c2cccc([N+](=O)[O-])c2)cs1`, the activity change, negative = inhibition was 7.62% (inactive).

As to `CC(Oc1ccccc1)C(=O)NN1Cc2ccccc2C1=N` (centres undefined), the activity change, negative = inhibition is 8.16% (inactive). Take `CN(C)c1cc2c(Nc3ccc4c(cnn4Cc4ccccc4)c3)ncnc2cn1`: the activity change, negative = inhibition was -17.2% (inactive). As to `COc1ccc(CC(=O)N/N=C/c2cc([N+](=O)[O-])cc(Br)c2O)cc1`, the activity change, negative = inhibition is 1.63% (inactive). Regarding `c1n[nH]c(NCc2ccc3c(c2)OCO3)n1`, the activity change, negative = inhibition was 5.91% (inactive). In the case of `O=C(CO/N=C/c1ccc(OC(F)F)cc1)NCc1ccc(F)cc1`, the activity change, negative = inhibition is -73.2% (active).

For the molecule `N#Cc1c(Cl)nc(-c2cccnc2)nc1-c1ccccc1`, the activity change, negative = inhibition is 3.65% (inactive). For the molecule `CC(C)(O)C#Cc1ccc(C(=O)N2CCC(C(N)=O)(N3CCCCC3)CC2)cc1`, the activity change, negative = inhibition was 2.47% (inactive). The value for `COc1cc(OC)cc(C(=O)NNC(=O)CNC(=O)c2ccc(Br)o2)c1` was -4.32% (inactive); that for `Cc1nc2nc(CSc3nc4ccccc4s3)cc(=O)n2[nH]1` was -15% (inactive). The value for `CC1CCCCC1NC(=O)CO/N=C/c1ccc(OC(F)F)cc1` (centres undefined) was -11.3% (inactive). `Cc1cc(C(=O)NC2CCCc3c2cnn3-c2cccc(C)c2C)c(C)o1` (centres undefined): the activity change, negative = inhibition was -79.3% (active). On to `CCn1nc(C(=O)NNC(=O)C2CSC3(C)CCC(=O)N23)c2ccccc2c1=O` (centres undefined), for which the activity change, negative = inhibition is 6.6% (inactive). Take `CC12CCC(C(=O)N(NC(=O)c3ccccc3O)C1=O)C2(C)C` (centres undefined): the activity change, negative = inhibition is 68.7% (inactive). The value for `Cc1cc(NC(=O)CN2C(=O)NC(C)(CCc3ccccc3)C2=O)no1` (centres undefined) was 10.4% (inactive); that for `CCOc1ccc(N(CC(=O)NCCc2ccc(F)cc2)S(=O)(=O)c2ccccc2)cc1` was -7.25% (inactive). With `COc1cccc(N(CC(=O)NCc2ccccc2)C(=O)CCC(=O)Nc2nccs2)c1`, the activity change, negative = inhibition was -9.83% (inactive). For `CCC(C)NC(=O)C1CCC(=O)N1Cc1ccc(C)cc1` (centres undefined), the activity change, negative = inhibition was 1.98% (inactive). For `CSc1cccc(NC(=O)CN2C(=O)COc3ccc(S(=O)(=O)N4CCOCC4)cc32)c1` the value was -134% (active); for `CCOc1ccc(C(CC(=O)O)NC(=O)C23CC4CC(CC(C4)C2)C3)cc1OC` (centres undefined), -4.83% (inactive); for `O=C(CCSCCc1ccccn1)Nc1nccs1`, -1.45% (inactive). Take `CCOC(=O)[C@H]1[C@H]2COc3ccc(C)cc3[C@@H]2N2C(=O)CN(Cc3ccc(F)cc3)C(=O)[C@@]12C`: the activity change, negative = inhibition was -7.74% (inactive). Consider `CC(=O)N1c2ccc(S(=O)(=O)NCCC(=O)N(C)C3CCCCC3)cc2CC1C` (centres undefined), for which the activity change, negative = inhibition was 4.56% (inactive). As for `CCOC(CNC(=O)C(=O)NCC(c1ccco1)N1CCN(c2ccc(OC)cc2)CC1)OCC` (centres undefined), the activity change, negative = inhibition is 0.959% (inactive).
